Screens (PubChem BioAssay)
Shown are actives, neighbours in structure and some others; about 4.1% of the full set was active somewhere.
ssDAF-12 act – S. stercoralis DAF-12 nuclear receptor activators, primary screen, cell-based, luminescence, HEK293, GRIP1 co-expression, lit1-tk-luc; AID 652126, 2013; HEK293 ssDAF-12/GRIP1 lit1-tk-luc reporter; % of 3 µM dafachronic acid response; 370,000 compounds, 1% hits; activation, % at 6.8 µM; Nuclear hormone receptor DAF-12 (Strongyloides stercoralis);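 active = activation above the mean over all tested compounds plus 3 SD, cut at about 0.9% in these data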;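 also: 0% = DMSO-only wells and 100% = 3 µM delta7-dafachronic acid wells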
DAX1 inh-1 – DAX1 (NR0B1) inhibitors, primary screen, cell-based, HEK293, Gal4-DAX1, luciferase luminescence; HEK293 Gal4-DAX1 luciferase reporter; AID 504766, 2011; inhibition, % at 6.75 µM; Nuclear receptor subfamily 0 group B member 1 (Homo sapiens), P51843; 340,000 compounds, 0.99% hits;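 active = inhibition above the mean over all tested compounds plus 3 SD, cut at about 4.2% in these data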;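 also: 0% = DAX1-transfected cells with DMSO and 100% = empty-vector control cells with DMSO; inhibition shows as a rise in luminescence from relieved DAX1 repression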
Target sequence (P51843 207-470 limits assumed): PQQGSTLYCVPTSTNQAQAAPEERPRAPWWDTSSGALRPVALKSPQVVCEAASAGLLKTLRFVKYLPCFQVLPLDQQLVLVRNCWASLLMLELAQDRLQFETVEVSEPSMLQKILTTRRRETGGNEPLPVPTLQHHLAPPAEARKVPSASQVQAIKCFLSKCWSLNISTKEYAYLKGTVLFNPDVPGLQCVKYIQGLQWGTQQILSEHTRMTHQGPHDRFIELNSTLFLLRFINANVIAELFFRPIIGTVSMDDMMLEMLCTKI
hgDAF-12 ag – H. glycines DAF-12 receptor agonists, primary screen, cell-based, luminescence, HEK293, GAL4 fusion, UAS-luciferase; Nuclear hormone receptor DAF-12 (Heterodera glycines), GAL4 fusion; HEK293 GAL4-hgDAF12 UAS-luciferase reporter, agonist luminescence; normalized to butyrate control; activation, % at 6.8 µM; 370,000 compounds, 1.8% hits;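 active = activation above a cutoff set at the mean of all screened compounds plus 3 SD, cut at about 10% in these data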;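 also: 0% = DMSO wells and 100% = sodium butyrate wells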
DAX1 inh-2 – DAX1 (NR0B1) inhibitors on StAR promoter, primary screen, cell-based, luminescence, SF-1 (NR5A1), full-length DAX-1; HEK293T StAR-luciferase reporter, SF-1/DAX-1 repression relief; inhibition, % at 6.8 µM; 370,000 compounds, 1.1% hits; AID 652010, 2013;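 active = inhibition above the mean over all tested compounds plus 3 SD, cut at about 3.6% in these data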;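 also: 0% = DAX-1 cells with DMSO and 100% = cells lacking DAX-1 with DMSO; higher inhibition means more luminescence from relief of DAX-1 repression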
hcDAF-12 act – H. contortus DAF-12 nuclear receptor activators, primary screen, cell-based, luminescence, HEK293, lit1-tk-luc reporter | HEK293 hcDAF-12 lit1-tk-luc reporter; 0% DMSO, 100% Δ7-dafachronic acid | activation, % at 6.8 µM | 370,000 compounds, 1.4% hits | AID 652067, 2013;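 active = activation above the mean of all tested compounds plus 3 SD, cut at about 5.5% in these data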;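 also: 100% = response to 3 µM Δ7-dafachronic acid high control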
DAX1 conf – DAX1 (NR0B1) inhibitors relieving SF-1 repression, confirmation, cell-based, luminescence, HEK293T, full-length DAX-1, SF-1 activated StAR promoter | AID 652134, 2013 | HEK293T StAR-promoter luciferase reporter, SF-1/DAX-1 repression | shares compounds with DAX1 inh-2 | inhibition, % at 6.8 µM | 2,400 compounds, 87% hits;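 active = inhibition above the average of every tested compound plus 3 SD, cut at about 3.8% in these data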;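 also: 0% = DAX-1 cells with DMSO and 100% = no DAX-1 control cells with DMSO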
Target sequence (P51843 whole entry, looked up): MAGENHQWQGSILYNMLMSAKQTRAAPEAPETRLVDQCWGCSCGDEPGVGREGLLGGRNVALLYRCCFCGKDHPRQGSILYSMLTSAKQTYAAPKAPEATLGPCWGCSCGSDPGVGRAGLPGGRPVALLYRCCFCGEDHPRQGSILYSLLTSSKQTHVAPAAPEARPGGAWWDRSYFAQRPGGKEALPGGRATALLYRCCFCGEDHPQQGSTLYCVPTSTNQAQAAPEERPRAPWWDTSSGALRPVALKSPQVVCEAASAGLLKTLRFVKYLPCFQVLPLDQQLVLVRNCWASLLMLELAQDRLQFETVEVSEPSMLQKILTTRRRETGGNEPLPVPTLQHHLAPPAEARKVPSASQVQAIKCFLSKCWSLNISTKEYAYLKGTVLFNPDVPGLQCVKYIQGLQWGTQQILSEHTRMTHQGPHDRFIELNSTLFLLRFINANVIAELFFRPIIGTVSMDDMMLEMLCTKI
SF1 AF2mut Luc – StAR reporter signal changes without DAX1, counter-screen for DAX1 inhibitor project, cell-based, luminescence, AF-2 mutant SF-1, transactivation; inhibition, % at 6.8 µM; shares compounds with DAX1 inh-2; 2,400 compounds, 78% hits; AID 652136, 2013; HEK293 StAR-luciferase, SF-1 AF2 mutant;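 active = inhibition above the mean of all tested compounds plus 3 SD, cut at about 3% in these data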;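 also: 0% = DAX-1 transfected cells with DMSO and 100% = cells without DAX-1 with DMSO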
LXRb hcDAF ctr – LXR agonists, Gal4 luciferase reporter, confirmation, counter-screen for hcDAF-12 agonist project, cell-based, luminescence, HEK293, H. contortus campaign | HEK293 Gal4-LXR tk-luc reporter, 24 h; normalized: DMSO 0%, positive control 100% | AID 743027, 2013 | shares compounds with hcDAF-12 act | 3,400 tested, under 10 active | activation, % at 6.8 µM;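 active = mean percent activation of the reporter above a cutoff set as the average over tested compounds plus their standard deviation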
hcDAF12 ag – H. contortus DAF-12 receptor agonists, confirmation, cell-based, luminescence, HEK293, lit1-tk-luc, triplicate; shares compounds with hcDAF-12 act; HEK293 hcDAF-12 lit1-tk-luc reporter; % of Δ7-dafachronic acid response; activation, % at 6.8 µM; 3,400 compounds, 61% hits; AID 743032, 2013;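 active = mean activation across triplicate tests above the threshold derived from the earlier primary screen, cut at about 5.5% in these data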;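 also: 0% = DMSO only wells and 100% = 3 µM Δ7-dafachronic acid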
* hit, by the source's call; / = no result shown.

SMILES	ssDAF-12 act	DAX1 inh-1	hgDAF-12 ag	DAX1 inh-2	hcDAF-12 act	DAX1 conf	SF1 AF2mut Luc	LXRb hcDAF ctr	hcDAF12 ag
Cc1cccc(OCC(=O)Nc2nccs2)c1C	0.6	1.9	12.0*	12.2*	8.6*	13.4*	8.0*	1.2	6.4*
COc1ccc2ccccc2c1/C=N/Nc1cccc(C(=O)O)c1	-0.1	0.8	2.7	0.4	1.2	/	/	/	/
COC(=O)c1cccc(Cn2ccc3ccc(-c4ccc5ccn(Cc6cccc(C(=O)OC)c6)c5c4)cc32)c1	-1.3	/	-3.5	-0.5	-2.9	/	/	/	/
O=C(CCC(=O)N(CC(=O)NC1CCCC1)c1cccc(F)c1)Nc1nccs1	-1.1	0.4	-0.1	-0.2	2.6	/	/	/	/
Cc1ccc(-c2nnc(Nc3ccccc3)o2)cc1	-0.2	-4.7	6.2	5.5*	8.0*	19.0*	8.6*	1.6	6.5*
COc1ccc(C(=O)Nc2nnc(-c3ccco3)s2)cc1	1.1*	-2.1	9.1	6.9*	7.7*	9.0*	0.9	1.2	7.2*
Cc1ccc2nc(CSc3nc(C)cc(C)c3C#N)[nH]c2c1	2.0*	1.3	9.1	5.8*	16.9*	13.5*	7.4*	1.9	20.4*
CCN(Cc1cn(Cc2ccc(C)cc2)nn1)S(=O)(=O)c1ccccc1Br	-0.8	/	0.8	-0.5	-3.1	/	/	/	/
CC(C1CC1)N(Cc1ccccc1)C(=S)Nc1ccccc1 (stereo unspecified)	-1.0	0.0	4.8	0.9	-0.5	/	/	/	/
Nc1ccccc1-n1nc2ccc3ccccc3c2n1	3.1*	4.6*	19.7*	9.6*	18.1*	14.9*	8.5*	2.6	23.1*
Cn1cc(Cl)c(C(=O)Nc2nc3ccccc3s2)n1	3.3*	0.2	19.0*	7.0*	20.9*	14.3*	7.3*	1.7	17.9*
Cc1ccsc1/C=N/Nc1cccc(C(=O)O)c1	0.6	-8.1	16.9*	10.8*	10.1*	19.4*	11.3*	2.2	19.5*
C(=N\Nc1nc(-c2ccccc2)cs1)/c1ccncc1	-0.6	1.9	0.4	0.7	0.3	/	/	/	/
O=S(=O)(c1ccc(Cl)s1)N1CCC(c2nc3ccccc3o2)CC1	-1.0	/	-3.5	-1.1	-3.4	/	/	/	/
Cc1nc(-c2ccc(NC(=O)/C=C\C(=O)O)cc2)cs1	-0.8	-2.4	9.2	0.4	-0.8	/	/	/	/
CC(=O)Nc1ccc2c(c1)OCCOCCOc1cc(NC(C)=O)ccc1OCCOCCOCCO2	-0.3	/	-2.0	-0.9	-2.7	/	/	/	/
O=C(Nc1ccccc1)Nc1ccc(C(=O)N2CCCC2)cc1	0.4	-0.9	17.2*	4.9*	8.8*	13.5*	7.5*	1.4	6.9*
COc1ccc(NC(=O)c2cc3ccccn3n2)cc1	-0.1	0.7	8.8	7.9*	9.2*	14.6*	5.8*	1.3	5.8*
CCCCC1C(=O)CC[C@H]2[C@@H]1CC(=O)[C@@H]2C/C=C\CCCC(=O)O (stereo partly specified)	/	-0.6	/	/	/	/	/	/	/
C[C@@H](c1ccccc1)N1C[C@@H](COCc2ccccc2)Oc2cc(N3CC[C@@H](N(C)C)C3)ccc2S1(=O)=O	-1.4	/	0.4	-0.8	1.6	/	/	/	/
Cc1ccc(C2=CCN(C)C(=O)N2c2ccc(Br)cc2)cc1	-0.8	/	9.5	-0.4	0.7	/	/	/	/
COC(=O)c1ccc(-c2nc(-c3cccs3)no2)cc1	1.8*	1.3	13.7*	6.8*	6.8*	2.9	-2.4	0.9	4.1
Cc1ccc(-c2noc(-c3ccccc3F)n2)cc1	2.1*	2.0	11.5*	3.7*	16.7*	/	/	1.5	13.2*
C/C(=N\O)C(C)(C)Nc1cccc(Br)c1	-1.2	-1.1	-2.4	-0.1	-1.3	/	/	/	/
Fc1ccc(-c2cnn3c(-c4cccs4)ccnc23)cc1	3.9*	4.9*	33.0*	7.2*	32.0*	18.1*	11.3*	2.1	23.1*
SMILES	ssDAF-12 act	DAX1 inh-1	hgDAF-12 ag	DAX1 inh-2	hcDAF-12 act	DAX1 conf	SF1 AF2mut Luc	LXRb hcDAF ctr	hcDAF12 ag
COc1ccc(-n2c(SCC(=O)NCCCSC)nnc2-c2ccncc2)cc1	-1.0	/	-2.0	1.3	-0.7	/	/	/	/
Cc1ccc(C)c(OCC(=O)O/N=C(\N)c2cccnc2)c1	-1.4	0.4	1.3	0.1	1.6	/	/	/	/
Cc1ccc(N2CCN(/N=C/C(Cl)=C/c3ccccc3)CC2)cc1	-1.2	0.5	-1.9	0.1	0.0	/	/	/	/
Oc1[nH]c2ccccc2c1N=Nc1c(F)c(F)c(C(F)(F)F)c(F)c1F	-1.3	1.5	0.5	-0.5	1.9	/	/	/	/
COc1ccc2sc3ccccc3c(=O)c2c1	0.4	0.6	4.0	1.3	0.8	/	/	/	/
COc1ccc(C(O)c2ncc(-c3ccc4ccccc4c3)[nH]2)cc1F (stereo unspecified)	-1.6	/	2.5	0.7	-0.1	/	/	/	/
Cc1nn(-c2cccc(C(F)(F)F)c2)c(Cl)c1/C=N/Nc1cccc(C(=O)O)c1	-0.3	-2.1	13.2*	3.7*	10.5*	/	/	1.3	9.5*
COc1ccc(C(=O)/C=C2\Sc3ccccc3N2C)cc1	5.9*	/	28.4*	5.7*	18.9*	16.1*	9.8*	2.2	18.3*
O=C(c1c(Cl)nc2sccn12)N(C(=O)c1c(Cl)nc2sccn12)c1ccc(Cl)cn1	1.2*	1.9	8.5	5.4*	7.9*	10.9*	3.0*	1.2	11.0*
CC(C)(C)NC(=O)NC(=O)COc1ccc(Br)cc1Br	-0.1	2.4	17.3*	7.5*	6.6*	18.4*	6.0*	1.6	9.5*
O=C(/C=C/Nc1ccc(F)cc1F)c1cccs1	2.4*	-2.6	20.9*	6.1*	12.0*	8.3*	1.5	1.4	15.3*
